# Data taken from PubChem BioAssay (NCATS).
# Records with an inconclusive call do not appear. A call without a number means that no potency is given here. Calls of active or inactive are those of the source. Unless noted, calls follow the shape of the dose curve; as a rule, active = well fitted curve in the direction sought with a large enough effect; inconclusive = small, poorly fitted or top-dose-only effect, or another doubt; inactive = no such curve, though single readings can be large; an effect the other way counts as inactive or inconclusive.
# What was measured:
# [1] = Validation screen for small molecules that induce DNA re-replication in MCF 10A normal breast cells (AID 463097); also: nearly all actives have a fitted effect of over 60% in size
# Summary of the method: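 MCF 10A cells exposed to compound 48 hr at 37 C, 5% CO2, then Hoechst-stained 40 min. Laser-scanning imaging of nuclear DNA content (405 nm ex, 500-530 nm em); re-replication scored as rise in nuclei with elevated fluorescence intensity.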
# [2] = target: Ubiquitin carboxyl-terminal hydrolase 2 (Homo sapiens) (UniProt O75604); test: qHTS Validation Assay for Inhibitors of Ubiquitin-specific Protease USP2a Using CHOP2 as the Reporter (AID 463106)
# Summary of the method: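 Inhibition is expressed relative to NEM as the full-inhibition control, with concentration-response curves classed by fit quality, magnitude and activity. Enzyme (USP2 core, 10nM) meets 25nM Ub-CHOP2 after compound preincubation; readings are taken at 60min.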
# [3] = target: DNA polymerase III PolC-type (Bacillus subtilis (strain 168)) (UniProt P13267); test: qHTS Validation Assay for the Inhibitors of DNA Replication in Gram-Positive Bacteria (AID 485295);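 also: PicoGreen fluorescence of double-stranded DNA made on primed circular M13 template; series mostly up to about 57 µM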
# Summary of the method: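 Reconstituted B. subtilis Pol III holoenzyme (PolC, beta clamp, SSB, primase) preincubated with compound, then M13Gori single-stranded circular template with dNTPs/NTPs added; room temperature reaction. Stopped with EDTA/PicoGreen; dsDNA fluorescence read, EDTA as full-inhibition control.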
# [4] = target: Tumor susceptibility gene 101 protein (Homo sapiens) (UniProt Q99816); test: qHTS Validation Assay for Iinhibitors of HIV-1 Budding by Blocking the Interaction of PTAP/TSG101 (AID 485342; calls by dose curve)
# Summary of the method: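 Tsg101 binding domain (10 uM) with FITC-labeled PTAP peptide (50 nM) in HEPES pH 7.5 buffer, 20 min at r.t. with compounds. Binding measured by fluorescence polarization.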
# [5] = qHTS Validation Assay to Find Inhibitors of Chronic Active B-Cell Receptor Signaling (AID 485345; active = well fitted curve in the direction sought with a large enough effect in the main read-out, with a control signal flat, not every such curve was filed as active)
# Summary of the method: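 TMD8 ABC-DLBCL cells with dox-inducible green luciferase–IκBα fusion and red native luciferase; compounds 46 uM–3 nM, 4 h at 37C with doxycycline in 0.5% FBS IMDM. Green/red ratio normalized to basal and 10 uM MG-132.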
# [6] = Quantitative high throughput screen for delayed death inhibitors of the malarial parasite plastid, 96 hour incubation (AID 488745); also: series mostly up to about 29 µM; nearly all actives have a fitted effect of over 70% in size
# Summary of the method: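 Decreased firefly luciferase luminescence indicates inhibited growth of reporter-integrated P. falciparum after two generations (96 h, 37 C, 5% CO2). Infected erythrocytes at 0.1% parasitemia, 2% hematocrit, in Albumax-supplemented RPMI 1640.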
# [7] = Quantitative high throughput screen for delayed death inhibitors of the malarial parasite plastid, 48 hour incubation (AID 488752); also: nearly all actives have a fitted effect of over 65% in size
# Summary of the method: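 One-generation (48 h) growth assay: a decrease in luciferase signal from an integrated reporter in P. falciparum-infected red cells (0.1% parasitemia, 2% hematocrit) after compound exposure at 37 C indicates parasite inhibition.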
# [8] = target: Thioredoxin reductase 1, cytoplasmic (Rattus norvegicus) (UniProt O89049); test: qHTS Assay for Substrates of Mammalian Selenoprotein Thioredoxin Reductase 1 (TrxR1) (AID 488772);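 also: series mostly up to about 57 µM; a drop in NADPH fluorescence below the no-compound background marks a TrxR1 substrate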
# Summary of the method: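 In this dual-purpose format, potential substrates are identified from the first fluorescence read after selenite addition, not from the 8-minute delta. Rat enzyme is preincubated with NADPH and then with compound at ~22 deg C.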
# [9] = target: Flap endonuclease 1 (Homo sapiens) (UniProt P39748); test: qHTS Validation Assay for the Inhibitors of Human Flap endonuclease 1 (FEN1) (AID 488816); also: potency is read from the fitted curve at half-maximal effect
# Summary of the method: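 Steps: add FEN1 (10 nM reagent) or buffer only; pin compounds; hold 15 min at room temperature; start with substrate, 50 nM final; read at 0 and 15 min; correct, normalize and fit a four-parameter Hill curve.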
# [10] = target: M-phase phosphoprotein 8 (Homo sapiens) (UniProt Q99549); test: qHTS Validation Assay for Inhibitors for MPP8 Chromodomain Interactions with Methylated Histone Tails (AID 488949); also: top concentration of the series differs between compounds; nearly all actives have a fitted effect of over 55% in size
# Summary of the method: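 MPP8 (50 nM) was pre-bound to 50 nM biotinylated H3(1-18)K9me3 peptide in PBS pH 7.4 with 0.01% Tween-20. Compounds were then added for 30 min at room temperature, and complex disruption was read by AlphaScreen with streptavidin donor and nickel-chelate acceptor beads.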
# [11] = target: Chromobox protein homolog 1 (Homo sapiens) (UniProt P83916); test: qHTS Validation Assay for Inhibitors of HP1-beta Chromodomain Interactions with Methylated Histone Tails (AID 488953);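 also: loss of AlphaScreen luminescence from HP1-beta binding biotinylated H3K9me3 peptide; series mostly up to about 110 µM; nearly all actives have a fitted effect of over 50% in size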
# Summary of the method: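 AlphaScreen proximity signal from streptavidin donor and nickel chelate acceptor beads (final 10 ug/mL) after 30 min dark incubation. Compounds had 30 min at room temperature with preformed complex of 50 nM HP1-beta and 50 nM b-H3(1-18)K9me3 in PBS pH 7.4 with 0.01% Tween-20.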
# [12] = target: Methanococcus maripaludis chaperonin (MmCpn) (UniProt Q6LX38); test: High-Throughput Screening for Modulators of Cytosolic Chaperonin Activity: MmCpn Primary Screen (AID 488978);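 also: 50 nM MmCpn enzyme hydrolysing 30 µM ATP at 37 °C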
# Summary of the method: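 MmCpn at 50 nM final was preincubated 5 min at RT with compound. ATP was then added at 30 uM final for 10 min at 37 C. ADP formed was detected by Transcreener HTRF (665/590 nm).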
# [13] = target: Transient receptor potential cation channel subfamily V member 1 (Homo sapiens) (UniProt Q8NER1); test: HTS Assay for Compounds that Act as Enhancers of the Vanilloid Receptor 1 (AID 488979)
# Summary of the method: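 TRPV1-expressing cells loaded with Fluo-8 calcium dye; compounds added and calcium influx read kinetically for 3 min (agonist phase), then capsaicin at EC20 added and read 2 min more for enhancement. Fluorescence ex 480/em 520 nm.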
# [14] = target: Thyrotropin receptor (Homo sapiens) (UniProt P16473); test: qHTS Assay for Antagonists of the Thyroid Stimulating Hormone Receptor (AID 488980); also: series mostly up to about 58 µM
# Summary of the method: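 TSHR-transfected HEK293 cells (2000/well) in HEPES-buffered HBSS with 70 uM RO 20-1724 were stimulated with 4 nM TSH (EC80, final) in the presence of compound. cAMP was measured by HTRF competition after lysis and 30 min at RT.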
# [15] = target: D(1A) dopamine receptor (Homo sapiens) (UniProt P21728); test: HTS Assay for Allosteric Agonists of the Human D1 Dopamine Receptor: Primary Screen for Potentiators (AID 488982)
# Summary of the method: (§1)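 Tetracycline-induced HEK293 T-REx cells force-coupled to calcium signalling were incubated overnight at 30 C and dye-loaded at room temperature. Calcium flux over 180 s after compound addition flagged agonists; a further 180 s read after EC20 dopamine flagged potentiators.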
# [16] = Cytometry Cell-Based qHTS for Inhibitors of the mTORC1 Signaling Pathway in MEF cells (AID 2668);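 also: Tsc2-/- p53-/- mouse embryonic fibroblasts stably re-expressing wild-type Tsc2; percent cells positive for phospho-rpS6 Ser235/236 relative to propidium iodide stain; series mostly up to about 38 µM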
# Summary of the method: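 MEFs (Tsc2-/-, p53-/- stably expressing WT Tsc2) treated 24 h at 37 degree Celsius, fixed, stained with Alexa-488 anti-phospho-rpS6 Ser235/236 and propidium iodide; Acumen laser scanning. Reported as % positive cells, phospho-S6 normalized to PI.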
# [17] = target: Beta-2 adrenergic receptor (Homo sapiens) (UniProt P07550); test: qHTS validation assay of beta-arrestin-biased ligands of beta2-adrenergic receptor (AID 485366)
# Summary of the method: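 qHTS, Tango cells, 1500 cells/well, DMEM + 1% FBS. Cpd 18 hr at 37 degrees C. Luciferin/ATP/CoA detection mix, 15 min RT, luminescence read. %Activity from corrected signal; CRC fit, curve class.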
# [18] = target: Thioredoxin reductase 1, cytoplasmic (Rattus norvegicus) (UniProt O89049); test: qHTS Assay for Inhibitors of Mammalian Selenoprotein Thioredoxin Reductase 1 (TrxR1) (AID 488773); conditions: Potency: inhibition;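 also: drop in NADPH fluorescence over an 8 min run after selenite addition; series mostly up to about 57 µM; nearly all actives have a fitted effect of over 40% in size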
# Summary of the method: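 Inhibition is scored from the loss of NADPH fluorescence between first and last reads of an 8-min kinetic run. Selenite (400 uM) was the substrate, added after 15 min compound preincubation at room temperature.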
# [19] = target: D(1A) dopamine receptor (Homo sapiens) (UniProt P21728); test: HTS Assay for Allosteric Agonists of the Human D1 Dopamine Receptor: Primary Screen for Agonists (AID 488981)
# Summary of the method: as §1
# [20] = target: ATP-dependent 6-phosphofructokinase (Trypanosoma brucei brucei) (UniProt O15648); test: qHTS Validation Assay to Find Inhibitors of T. brucei phosphofructokinase (AID 485368)
# Summary of the method: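 Luminescent ADP detection measures PFK turnover of fructose-6-phosphate (0.5 mM) with ATP (0.1 mM) at pH 8.0. Reaction runs 45 min at room temperature with 1.25 nM enzyme; inhibitors tested as titrations up to 57 uM.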
# Sequence of Flap endonuclease 1 (Homo sapiens) (P39748 whole entry, looked up): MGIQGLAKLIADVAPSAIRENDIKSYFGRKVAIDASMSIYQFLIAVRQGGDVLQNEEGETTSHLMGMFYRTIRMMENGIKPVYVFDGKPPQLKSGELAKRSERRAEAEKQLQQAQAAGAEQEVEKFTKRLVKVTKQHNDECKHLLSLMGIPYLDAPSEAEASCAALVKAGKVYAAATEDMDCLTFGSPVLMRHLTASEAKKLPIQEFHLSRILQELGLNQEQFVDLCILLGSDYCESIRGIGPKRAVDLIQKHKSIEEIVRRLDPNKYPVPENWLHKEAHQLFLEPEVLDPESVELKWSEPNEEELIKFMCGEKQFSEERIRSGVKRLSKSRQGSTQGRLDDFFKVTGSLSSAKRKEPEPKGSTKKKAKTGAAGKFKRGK
# Sequence of Ubiquitin carboxyl-terminal hydrolase 2 (Homo sapiens) (O75604 whole entry, looked up): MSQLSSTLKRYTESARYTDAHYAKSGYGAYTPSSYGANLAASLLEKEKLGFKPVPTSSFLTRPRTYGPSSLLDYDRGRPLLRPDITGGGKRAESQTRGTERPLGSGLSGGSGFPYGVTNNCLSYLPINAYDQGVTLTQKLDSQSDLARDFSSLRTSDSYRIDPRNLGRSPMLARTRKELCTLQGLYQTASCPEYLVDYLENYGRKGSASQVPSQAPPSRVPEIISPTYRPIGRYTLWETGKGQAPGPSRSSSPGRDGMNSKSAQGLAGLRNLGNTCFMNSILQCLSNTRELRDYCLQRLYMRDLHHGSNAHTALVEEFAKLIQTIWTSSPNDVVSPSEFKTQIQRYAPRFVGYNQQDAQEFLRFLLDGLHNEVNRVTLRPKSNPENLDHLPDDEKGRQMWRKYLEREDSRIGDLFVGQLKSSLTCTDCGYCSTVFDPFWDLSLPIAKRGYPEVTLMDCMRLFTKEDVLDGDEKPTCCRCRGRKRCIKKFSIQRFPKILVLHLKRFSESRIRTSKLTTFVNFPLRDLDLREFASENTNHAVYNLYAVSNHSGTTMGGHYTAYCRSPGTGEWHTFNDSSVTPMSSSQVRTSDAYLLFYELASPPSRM
# Sequence of DNA polymerase III PolC-type (Bacillus subtilis (strain 168)) (P13267 whole entry, looked up): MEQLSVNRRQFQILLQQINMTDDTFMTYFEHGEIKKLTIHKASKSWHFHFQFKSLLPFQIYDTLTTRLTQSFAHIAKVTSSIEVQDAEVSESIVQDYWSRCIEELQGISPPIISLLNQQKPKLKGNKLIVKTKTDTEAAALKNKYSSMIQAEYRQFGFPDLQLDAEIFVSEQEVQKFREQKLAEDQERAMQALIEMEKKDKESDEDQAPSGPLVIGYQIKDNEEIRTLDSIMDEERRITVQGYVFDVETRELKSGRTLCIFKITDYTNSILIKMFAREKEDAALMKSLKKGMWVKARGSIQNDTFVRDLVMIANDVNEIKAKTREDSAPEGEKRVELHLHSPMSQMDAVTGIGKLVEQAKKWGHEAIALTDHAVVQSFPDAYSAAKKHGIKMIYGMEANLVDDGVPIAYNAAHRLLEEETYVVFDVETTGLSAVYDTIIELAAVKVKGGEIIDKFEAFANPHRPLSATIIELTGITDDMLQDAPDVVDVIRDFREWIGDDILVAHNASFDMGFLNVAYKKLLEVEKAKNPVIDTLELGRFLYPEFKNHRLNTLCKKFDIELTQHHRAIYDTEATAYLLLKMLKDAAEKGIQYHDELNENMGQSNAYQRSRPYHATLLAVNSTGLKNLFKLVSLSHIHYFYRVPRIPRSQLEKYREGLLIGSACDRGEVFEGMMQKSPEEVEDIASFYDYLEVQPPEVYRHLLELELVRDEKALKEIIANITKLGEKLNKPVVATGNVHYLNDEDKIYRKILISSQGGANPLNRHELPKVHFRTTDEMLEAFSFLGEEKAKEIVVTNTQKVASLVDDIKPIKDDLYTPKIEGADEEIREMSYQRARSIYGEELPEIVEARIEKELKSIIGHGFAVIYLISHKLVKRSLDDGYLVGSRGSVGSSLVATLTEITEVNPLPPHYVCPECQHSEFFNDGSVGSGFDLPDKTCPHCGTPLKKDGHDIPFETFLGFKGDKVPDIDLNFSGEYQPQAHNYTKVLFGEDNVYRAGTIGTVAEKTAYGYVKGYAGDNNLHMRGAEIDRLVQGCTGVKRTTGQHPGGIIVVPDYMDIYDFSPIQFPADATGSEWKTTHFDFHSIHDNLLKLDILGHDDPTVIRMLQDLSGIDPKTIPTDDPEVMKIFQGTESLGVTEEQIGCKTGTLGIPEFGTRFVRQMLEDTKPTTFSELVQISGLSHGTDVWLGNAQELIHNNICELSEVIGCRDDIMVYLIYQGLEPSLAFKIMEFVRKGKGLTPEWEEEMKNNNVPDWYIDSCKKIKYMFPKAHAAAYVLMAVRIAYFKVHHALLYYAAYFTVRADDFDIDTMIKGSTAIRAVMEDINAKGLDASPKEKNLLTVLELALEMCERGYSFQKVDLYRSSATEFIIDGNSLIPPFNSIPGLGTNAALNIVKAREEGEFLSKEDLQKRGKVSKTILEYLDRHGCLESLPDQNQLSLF
# Sequence of Tumor susceptibility gene 101 protein (Homo sapiens) (Q99816 whole entry, looked up, the tested form may be a part): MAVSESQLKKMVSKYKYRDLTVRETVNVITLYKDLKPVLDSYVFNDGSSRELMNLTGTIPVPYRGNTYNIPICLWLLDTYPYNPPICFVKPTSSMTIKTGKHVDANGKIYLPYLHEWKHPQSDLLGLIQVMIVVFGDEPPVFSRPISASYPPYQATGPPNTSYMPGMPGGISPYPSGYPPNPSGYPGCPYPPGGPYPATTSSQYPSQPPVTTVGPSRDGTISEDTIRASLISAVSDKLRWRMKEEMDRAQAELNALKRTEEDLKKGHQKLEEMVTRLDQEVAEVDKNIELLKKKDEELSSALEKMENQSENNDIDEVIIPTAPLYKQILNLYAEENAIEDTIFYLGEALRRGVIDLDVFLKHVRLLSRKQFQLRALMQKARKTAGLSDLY
# Sequence of Beta-2 adrenergic receptor (Homo sapiens) (P07550 whole entry, looked up): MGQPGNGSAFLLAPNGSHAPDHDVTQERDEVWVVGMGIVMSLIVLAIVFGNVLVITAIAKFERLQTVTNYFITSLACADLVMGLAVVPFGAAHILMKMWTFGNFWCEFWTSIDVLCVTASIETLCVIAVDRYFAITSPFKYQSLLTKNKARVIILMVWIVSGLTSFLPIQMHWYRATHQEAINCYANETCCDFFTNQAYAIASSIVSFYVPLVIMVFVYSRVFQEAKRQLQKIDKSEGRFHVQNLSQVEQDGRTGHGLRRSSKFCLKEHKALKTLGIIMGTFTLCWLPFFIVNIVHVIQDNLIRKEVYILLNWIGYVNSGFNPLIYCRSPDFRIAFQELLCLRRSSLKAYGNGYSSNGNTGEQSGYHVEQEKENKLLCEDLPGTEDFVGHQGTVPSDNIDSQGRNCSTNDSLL
# Sequence of Thyrotropin receptor (Homo sapiens) (P16473 whole entry, looked up): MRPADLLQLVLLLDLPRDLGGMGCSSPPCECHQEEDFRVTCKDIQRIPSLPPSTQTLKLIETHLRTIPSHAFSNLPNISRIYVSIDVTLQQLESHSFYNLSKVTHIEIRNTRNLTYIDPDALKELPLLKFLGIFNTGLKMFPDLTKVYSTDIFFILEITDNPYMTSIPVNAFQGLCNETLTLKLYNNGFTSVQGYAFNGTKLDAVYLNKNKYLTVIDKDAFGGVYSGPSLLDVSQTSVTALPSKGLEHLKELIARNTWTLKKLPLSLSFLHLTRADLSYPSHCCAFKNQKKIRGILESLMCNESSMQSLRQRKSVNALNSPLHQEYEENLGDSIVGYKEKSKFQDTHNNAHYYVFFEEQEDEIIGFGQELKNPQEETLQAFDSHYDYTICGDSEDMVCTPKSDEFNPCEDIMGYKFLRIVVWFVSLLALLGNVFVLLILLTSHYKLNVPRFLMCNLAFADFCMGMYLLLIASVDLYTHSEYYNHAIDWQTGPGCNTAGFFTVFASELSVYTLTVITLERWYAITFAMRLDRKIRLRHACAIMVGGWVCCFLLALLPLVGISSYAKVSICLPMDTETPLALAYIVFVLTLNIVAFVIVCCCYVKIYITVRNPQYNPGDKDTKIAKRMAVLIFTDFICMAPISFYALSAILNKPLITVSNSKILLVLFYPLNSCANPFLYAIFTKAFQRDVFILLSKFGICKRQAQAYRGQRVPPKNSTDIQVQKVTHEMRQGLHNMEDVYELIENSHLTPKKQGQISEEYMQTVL
# Sequence of D(1A) dopamine receptor (Homo sapiens) (P21728 whole entry, looked up): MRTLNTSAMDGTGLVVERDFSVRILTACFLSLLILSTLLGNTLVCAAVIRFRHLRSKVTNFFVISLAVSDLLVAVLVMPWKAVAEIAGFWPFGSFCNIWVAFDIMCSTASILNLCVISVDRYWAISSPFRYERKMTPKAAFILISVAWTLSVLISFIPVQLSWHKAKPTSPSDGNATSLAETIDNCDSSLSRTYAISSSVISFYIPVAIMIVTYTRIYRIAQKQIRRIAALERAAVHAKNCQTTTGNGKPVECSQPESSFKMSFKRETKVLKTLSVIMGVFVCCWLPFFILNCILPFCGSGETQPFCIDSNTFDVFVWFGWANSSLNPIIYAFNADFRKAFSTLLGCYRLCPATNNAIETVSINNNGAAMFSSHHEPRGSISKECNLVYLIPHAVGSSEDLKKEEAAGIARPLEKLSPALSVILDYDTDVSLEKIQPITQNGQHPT
# Sequence of Thioredoxin reductase 1, cytoplasmic (Rattus norvegicus) (O89049 whole entry, looked up): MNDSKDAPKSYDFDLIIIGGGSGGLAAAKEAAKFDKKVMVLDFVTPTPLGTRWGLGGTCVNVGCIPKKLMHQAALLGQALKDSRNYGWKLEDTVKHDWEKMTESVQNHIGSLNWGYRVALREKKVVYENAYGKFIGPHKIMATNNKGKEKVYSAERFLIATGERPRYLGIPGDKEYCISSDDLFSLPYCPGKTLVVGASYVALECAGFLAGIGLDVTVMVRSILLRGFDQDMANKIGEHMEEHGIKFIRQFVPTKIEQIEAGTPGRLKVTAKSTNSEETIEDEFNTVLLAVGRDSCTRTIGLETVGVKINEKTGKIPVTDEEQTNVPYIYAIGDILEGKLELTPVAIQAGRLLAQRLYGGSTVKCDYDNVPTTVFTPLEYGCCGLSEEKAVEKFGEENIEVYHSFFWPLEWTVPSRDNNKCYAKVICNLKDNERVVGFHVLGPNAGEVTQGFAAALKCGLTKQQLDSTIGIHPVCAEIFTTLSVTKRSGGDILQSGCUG
SMILES,Potency [1],outcome [2],Potency [3],outcome [4],Potency [5],Potency [6],Potency [7],outcome [8],Potency [9],Potency [10],Potency [11],outcome [12],outcome [13],outcome [14],Potency [15],Potency [16],outcome [17],Potency [18],outcome [19],Potency [20]
CNC[C@H](O)c1ccc(O)c(O)c1,inactive,inactive,inactive,inactive,inactive,inactive,inactive,inactive,10.6 µM (active),inactive,inactive,inactive,inactive,inactive,inactive,,,,,
CN(C)CCCC1(c2ccc(F)cc2)OCc2cc(C#N)ccc21 (stereo unspecified),inactive,inactive,inactive,inactive,inactive,inactive,inactive,inactive,inactive,inactive,inactive,inactive,,inactive,inactive,inactive,inactive,inactive,inactive,
O=C(c1ccccc1)c1ccc2n1CCC2C(=O)O (stereo unspecified),inactive,inactive,inactive,inactive,inactive,inactive,inactive,,inactive,inactive,,inactive,inactive,,inactive,inactive,inactive,inactive,inactive,inactive
OC(CN1CCN(c2cccc(Cl)c2)CC1)C(c1ccccc1)c1ccccc1 (stereo unspecified),,inactive,inactive,inactive,inactive,inactive,inactive,,inactive,inactive,,inactive,inactive,inactive,inactive,inactive,inactive,inactive,inactive,inactive
CC1(C)C(=O)N(CCN2CCC(C(=O)c3ccc(F)cc3)CC2)c2ccccc21,,inactive,inactive,inactive,,,,inactive,inactive,inactive,,inactive,inactive,inactive,inactive,inactive,inactive,inactive,inactive,
